# From PubChem BioAssay (NCATS)
# Records with an inconclusive call do not appear. Where a call stands in place of a potency, no number is given. The source made the active and inactive calls. Calls come from the whole dose curve; as a rule, active = well fitted curve in the direction sought with a large enough effect; inconclusive = small, poorly fitted or top-dose-only effect, or another doubt; inactive = no such curve, though single readings can be large; an effect the other way counts as inactive or inconclusive. Peptide text beside a SMILES is read from it.
# Legend:
# [1] = qHTS to identify inhibitors of the type 1 interferon - major histocompatibility complex class I in skeletal muscle: primary screen against the NCATS Pharmaceutical Collection (AID 1347407);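 note: luminescence of HiBiT knocked into endogenous HLA-B as interferon-induced MHC class I level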
# How it was run: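 A qHTS format is used: 8-point, 1:5 compound series with 46 uM top final concentration, applied alongside 4 ng/ml IFN-beta to HLA-B*08:01-HiBiT knock-in myoblasts. Luminescence is measured after 24 h treatment.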
# [2] = qHTS to identify inhibitors of the type 1 interferon - major histocompatibility complex class I in skeletal muscle: primary screen against the NCATS Mechanism Interrogation Plate v5.0 (MIPE) Libary (AID 1347411); note: nearly all actives have a fitted effect of over 65% in size
# How it was run: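 Luminescence from CRISPR HiBit-tagged endogenous HLA-B in human myoblasts reported MHC class I level after 24 h of IFN-beta (4 ng/ml) plus compound. Compounds ran as 11-point 1:3 series, top 46 uM final.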
# [3] = biological target: Protein phosphatase 1D (Homo sapiens) (UniProt O15297); assay: RapidFire Mass Spectrometry qHTS Assay for Modulators of WT P53-Induced Phosphatase 1 (WIP1) (AID 1347424);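 note: amount of dephosphorylated VEPPL-S-QETFS peptide product formed by WIP1; series mostly up to about 63 µM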
# How it was run: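 RapidFire mass spectrometry measured dephosphorylated peptide after 5 min room-temperature reaction of 2 uM VEPPL-pS-QETFS with 10 nM WIP1 (50 mM Tris-HCl pH 7.5, 30 mM MgCl2, 0.1 mM EGTA, BSA), following 1 hr compound preincubation; 1 uM isotope-labelled product standard.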
# [4] = Primary qHTS for inhibitors of La Crosse Virus (LACV) - induced cell death in SH-SY5Y cells (AID 1508616);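 note: top concentration of the series differs between compounds; higher means more rescue of cells from virus-induced death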
# How it was run: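 Rescue of virus-induced death was read as ATPLite luminescence after 6 days at 37C, scaled between DMSO wells with LACV and without virus. Cells were SH-SY5Y, 6000/well, infected at 0.01 MOI after compound addition.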
# [5] = biological target: Calcium and integrin-binding protein 1 (Homo sapiens) (UniProt Q99828); assay: Primary qHTS for Identification of Calcium Integrin Binding Protein 1 (CIB1) Competitor (AID 1508620);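 note: GST tagged CIB1 binding a fluorescein labelled alphaIIb integrin peptide tracer; top concentration of the series differs between compounds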
# How it was run: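 CIB1-GST (1 uM final) and compound incubated 15 min at room temperature before adding FITC-alphaIIb peptide tracer (100 nM final). Competition for binding read by fluorescence polarization (ex 480, em 540) after another 15 min at room temperature.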
# [6] = biological target: Protein phosphatase 1D (Homo sapiens) (UniProt O15297); assay: Rhodamine-PBP qHTS Assay for Modulators of WT P53-Induced Phosphatase 1 (WIP1) (AID 1347425)
# How it was run: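 The read-out is the change in Rhodamine-PBP fluorescence (f1 - f0, ex 525/em 598 nm) as Pi is released, read each minute for 11 min. Final reaction: 5 nM WIP1, 10 uM phosphopeptide VEPPL-pS-QETFS, 10 uM Rh-PBP, 50 mM Tris-HCl pH 7.5, 30 mM MgCl2. Compound was preincubated with enzyme for 1 hour at room temperature.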
# [7] = qHTS for inhibitors of adenylyl cyclases using a fission yeast platform: a pilot screen against the NCATS LOPAC library (AID 1347410)
# How it was run: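 Inhibition of GNAS-stimulated AC9 activity in S. pombe was inferred from derepression of a PKA-repressed fbp1-GFP reporter, measured as cytometric fluorescence after 18 h at 30C with compounds at up to 57 µM.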
# [8] = Validation qHTS assay for inhibitors of Activation Induced Cytidine Deaminase (AID): UDG Counterscreen signal (AID 1347427)
# How it was run: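 Fluorescence at 560 nm excitation, 665 nm emission reports UDG signal after 250 mM NaOH (2x) addition and 30 min. Enzymes (AID 1 uM, UDG 2 U/mL, at 4/3x) preincubated 10 min with compound, then 4 h with 4x 250 nM DJC20/DJC23 substrate at room temperature.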
# [9] = biological target: Single-stranded DNA cytosine deaminase (Homo sapiens) (UniProt Q9GZX7); assay: Validation qHTS assay for inhibitors of Activation Induced Cytidine Deaminase (AID): AID signal (AID 1347429)
# How it was run: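 Compounds (final up to 114 uM) preincubated with AID plus UDG; 250 nM DJC20/DJC23 substrate mix (4x stock) added, 4 hr at room temperature, then NaOH, 30 min. Read 1 fluorescence at 540 nm excitation, 590 nm emission.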
# [10] = Counterscreen qHTS for small molecule stabilizers of the endoplasmic reticulum resident proteome: GLuc-NoTag assay (AID 1508627); note: potency is the fitted concentration of half-maximal effect
# How it was run: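 Counterscreen line: SH-SY5Y-GLuc-NoTag cells, treated with compound 19 hr before a 4 hr, 100 nM thapsigargin calcium depletion. Secreted Gaussia luciferase in the medium was measured by luminescence after coelenterazine was added (0.07x final), with cells unlysed.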
# [11] = Confirmatory qHTS for small molecule stabilizers of the endoplasmic reticulum resident proteome: Secreted ER Calcium Modulated Protein (SERCaMP) assay (AID 1508628); note: series mostly up to about 76 µM; nearly all actives have a fitted effect of over 40% in size
# How it was run: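 Reporter secretion upon ER calcium depletion (100 nM thapsigargin, 4 h, 37C) is measured as medium luminescence with coelenterazine, after 16 h compound pretreatment of SH-SY5Y-GLuc-SERCaMP cells; primary at three concentrations up to 38.3 uM, follow-up at 11 (up to 76.6 uM).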
# Calcium and integrin-binding protein 1 (Homo sapiens), sequence (Q99828 whole entry, looked up): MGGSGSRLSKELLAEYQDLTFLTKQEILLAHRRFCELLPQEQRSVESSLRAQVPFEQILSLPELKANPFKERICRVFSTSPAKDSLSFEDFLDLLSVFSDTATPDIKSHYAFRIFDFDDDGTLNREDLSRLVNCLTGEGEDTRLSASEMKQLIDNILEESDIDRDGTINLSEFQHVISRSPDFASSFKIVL
# Protein phosphatase 1D (Homo sapiens), sequence (O15297 whole entry, looked up): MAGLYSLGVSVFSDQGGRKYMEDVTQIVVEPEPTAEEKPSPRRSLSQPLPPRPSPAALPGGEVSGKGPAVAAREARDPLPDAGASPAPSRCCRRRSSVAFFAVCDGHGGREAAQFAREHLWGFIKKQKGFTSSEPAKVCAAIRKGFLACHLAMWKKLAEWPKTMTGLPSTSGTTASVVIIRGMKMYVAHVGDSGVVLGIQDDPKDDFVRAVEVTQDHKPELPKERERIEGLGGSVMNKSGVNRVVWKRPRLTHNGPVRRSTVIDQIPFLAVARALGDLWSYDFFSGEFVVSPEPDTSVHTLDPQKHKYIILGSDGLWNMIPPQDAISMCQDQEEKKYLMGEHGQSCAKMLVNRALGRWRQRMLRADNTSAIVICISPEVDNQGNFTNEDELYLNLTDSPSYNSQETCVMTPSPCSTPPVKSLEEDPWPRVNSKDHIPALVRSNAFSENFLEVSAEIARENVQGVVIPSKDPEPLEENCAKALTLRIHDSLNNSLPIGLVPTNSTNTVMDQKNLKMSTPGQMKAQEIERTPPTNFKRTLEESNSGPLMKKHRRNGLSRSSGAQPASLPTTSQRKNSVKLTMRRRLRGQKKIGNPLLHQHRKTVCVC
# Single-stranded DNA cytosine deaminase (Homo sapiens), sequence (Q9GZX7 whole entry, looked up): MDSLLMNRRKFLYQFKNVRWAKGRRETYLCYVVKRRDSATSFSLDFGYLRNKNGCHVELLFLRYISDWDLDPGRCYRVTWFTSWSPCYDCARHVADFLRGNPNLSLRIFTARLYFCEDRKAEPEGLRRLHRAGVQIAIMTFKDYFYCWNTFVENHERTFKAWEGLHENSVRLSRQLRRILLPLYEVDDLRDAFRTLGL
smiles,measurement,setting,value
COC(=O)[C@H](Cc1ccccc1)NC(=O)[C@@H](N)CC(=O)O (H-Asp-Phe-OMe),Potency,[1],inactive
same,Potency,[2],inactive
same,Potency,[3],inactive
same,Potency,[4],inactive
same,Potency,[5],inactive
COC(=O)N[C@H](C(=O)N[C@@H](Cc1ccccc1)[C@@H](O)CN(Cc1ccc(-c2ccccn2)cc1)NC(=O)[C@@H](NC(=O)OC)C(C)(C)C)C(C)(C)C,Potency,[1],inactive
same,Potency,[3],inactive
same,outcome,[6],inactive
same,Potency,[4],inactive
same,Potency,[5],inactive
O=C(O)CCNC(=O)c1ccc(N=Nc2ccc(O)c(C(=O)O)c2)cc1,Potency,[1],inactive
same,Potency,[2],inactive
same,Potency,[3],inactive
same,Potency,[4],inactive
same,Potency,[5],inactive
Cc1ncc([N+](=O)[O-])n1CC(C)O (configuration not stated),Potency,[1],inactive
same,Potency,[2],inactive
same,Potency,[3],inactive
same,Potency,[4],inactive
same,Potency,[5],inactive
CCCc1cc(=O)[nH]c(=S)[nH]1,Potency,[1],inactive
same,Potency,[2],inactive
same,Potency,[3],inactive
same,Potency,[4],inactive
CS(=O)(=O)OCCCCOS(C)(=O)=O,Potency,[1],inactive
same,Potency,[2],inactive
same,Potency,[3],inactive
same,Potency,[4],inactive
same,Potency,[5],inactive
NC(=O)Cc1cccc(C(=O)c2ccccc2)c1N,Potency,[1],inactive
same,Potency,[3],inactive
same,outcome,[6],inactive
same,Potency,[4],inactive
same,Potency,[5],inactive
O=c1cc(N2CCOCC2)oc2c(-c3ccccc3)cccc12,outcome,[7],inactive
same,Potency,[2],inactive
same,Potency,[8],inactive
same,outcome,[9],inactive
same,Potency,[5],inactive
same,Potency,[10],inactive
same,Potency,[11],inactive
CN1C(C(=O)Nc2ccccn2)=C(O)c2sccc2S1(=O)=O,Potency,[3],inactive
same,outcome,[6],inactive
same,Potency,[4],inactive
same,Potency,[5],inactive
O=c1oc2cc(O)ccc2s1,Potency,[2],inactive
same,Potency,[5],inactive
Cc1cccc(C)c1OCC(=O)N[C@@H](Cc1ccccc1)[C@@H](O)C[C@H](Cc1ccccc1)NC(=O)[C@H](C(C)C)N1CCCNC1=O,Potency,[1],inactive
same,Potency,[3],inactive
same,Potency,[4],inactive
same,Potency,[5],inactive
same,Potency,[10],39.8 µM (active)
